Most compounds without a hit are left out; they make up all but 3% or so of the library.
TWEAK Fn14 block = inhibitors of TWEAK-Fn14 signaling, primary screen, luciferase reporter cells, uHTS; AID 1159606, 2016; TWEAK-stimulated Fn14 reporter cells, luciferase luminescence, 8 h; inhibition, % at 10 µM; 2% of 360,000 active; in the data active = inhibition above about 50%
LMP1 NFkB inh = EBV LMP1-driven NF-kappaB luciferase reporter inhibitors, primary screen, cell-based, luminescence, single point; LMP1-induced NF-kappaB luciferase reporter cells; inhibition, % at 12.5 µM; 0.69% of 350,000 active; in the data active = inhibition above about 41%; inconclusive = no clear call, values can overlap the other calls;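 note: 0% = neutral control wells and 100% = reference inhibitor control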
TROY NFkB inh = inhibitors of TROY-driven NF-kB signaling, primary screen, Q293 LMP1-TROYcd cells, NF-kB luciferase, uHTS; Q293 LMP1-TROYcd NF-kB luciferase reporter, 4 h; inhibition, % at 10 µM; 0.98% of 360,000 active; AID 1347056, 2019;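 active = compounds whose plate-normalised and pattern-corrected inhibition of the luciferase reporter signal at the single screening dose is 50% or more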
LGR2 antag = inhibitors of bursicon-induced LGR2 CRE-luciferase signal, primary screen, cell-based, HEK293, CRE-luciferase reporter, bursicon stimulation. Drosophila bursicon receptor LGR2 (rickets). bursicon-stimulated, 4 h. inhibition, % at 9.99 µM. 0.35% of 380,000 active;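 active = drop in luminescence signal, shown as inhibition above about 50% in the replicate tests, limit read from the data, passing the limit was not always enough; inconclusive = probably only some replicates passing the limit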;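 note: agonist challenge used bursicon conditioned medium at about half maximal strength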
MITF TRPM1 HTS = activators of MITF-driven TRPM1 promoter reporter, primary screen, cell-based, SK-MEL-5, luciferase, single point; SK-MEL-5 TRPM1-promoter luciferase, 24 h; % of positive control, neutral wells = 0; 0.75% of 300,000 active; activation, % at 12.5 µM;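 active = mean activation of at least 80% with every replicate also reaching 80%; inconclusive = mean reaches 80% but some replicate falls short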;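 note: 0% = neutral control wells and 100% = parthenolide positive control wells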
MITF TRPM1 inh = inhibitors of MITF-dependent TRPM1 promoter reporter, primary screen, cell-based, SK-MEL-5, single point, luciferase | SK-MEL-5 TRPM1 promoter luciferase, 24 h | inhibition, % at 12.5 µM | 0.83% of 330,000 active;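 active = mean inhibition across replicates of 60% or more, whatever share of single replicates reaches that level; inconclusive = some that reach 60%, reason not given; inactive = mean inhibition across replicates below 60%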
* marks the source's active call; other numbers are inactive results; ? = inconclusive; / = not tested or not shown.

SMILES	TWEAK Fn14 block	LMP1 NFkB inh	TROY NFkB inh	LGR2 antag	MITF TRPM1 HTS	MITF TRPM1 inh
CCCC#Cc1ccc([C@@H]2[C@H](CO)N3C(=O)CN(C(=O)c4ccncc4)C[C@@H]23)cc1	/	/	/	-3	/	/
C[C@@H]1CCCCO[C@H](CN(C)C(=O)c2ccncc2)[C@@H](C)CN([C@@H](C)CO)C(=O)c2cc(NC(=O)CCC(F)(F)F)ccc2O1	/	/	/	-23	/	/
O=C(CCN1C(=O)C2CCCCC2C1=O)Nc1nc2ccc(F)cc2s1 (stereo not given)	72*	11	73*	7	37	-39
COc1ccc(/C=N/NC(=O)c2ccccc2Cl)cc1CSc1nc2ccccc2s1	-1	0	-12	/	/	28
CC(C)/C=C(/C(=O)c1ccc(Cl)cc1Cl)n1cncn1	61*	20	1	26	-32	33
COc1ccc(C2NN=C(c3ccc(C)cc3)S2)cc1 (stereo not given)	26	-15	-35	-42	73	-66
Cc1cc(C(=O)Nc2ccc(Cl)cc2)c(C)n1-c1ccccc1	103*	/	89*	82*	/	/
Cc1cc(C)n(-c2cccc(C(=O)O)c2)n1	80*	-22	19	1	11	-13
c1ccc(SCc2nc(-c3cccnc3)no2)cc1	7	-11	-18	-29	109*	-103
CC(C)c1cn(CC[C@@H]2CC[C@H](NC(=O)c3cccc(F)c3)[C@@H](CO)O2)nn1	/	/	/	7	/	/
CC(=O)c1cccc(NC(=S)NC(=O)c2cccc(C)c2)c1	-19	-27	-88	-79	109*	-99
COc1ccc(-c2cnc3c(c2)C(=O)N([C@H](C)CO)C[C@H](C)[C@H](CN(C)C(=O)C2CC2)O3)cc1	/	/	/	-12	/	/
Cc1ccc(N=C2SC(C(=O)Nc3ccc(OC(F)(F)F)cc3)C(N)=C2C(=O)Nc2c(C)cc(C)cc2C)cc1 (stereo not given)	64*	-2	13	-3	-19	17
CN1C(=O)c2cc(NC(=O)c3cccs3)ccc2OC[C@H]2O[C@@H](CC(=O)NCCN3CCCCC3)CC[C@H]21	/	/	/	-2	/	/
COC(=O)C(Cc1ccccc1)NC(=O)C(CC(C)C)NC(=O)OC(C)(C)C (stereo not given)	-1	-1	-10	4	7	-10
O=C(NC1=NCCS1)C1COc2ccccc2O1 (stereo not given)	106*	71*	86*	/	-79	80*
CCOc1cc(C(=O)OCC(=O)c2cc(C)n(CC3CCCO3)c2C)ccc1OCC(=O)N1CCOCC1 (stereo not given)	9	1	-7	/	10	-13
COc1cccc(NC(=O)c2ccc(OC(F)(F)F)cc2)c1	-17	-31	-38	-44	107*	-102
C/C(=N\Nc1nc2ccccc2[nH]1)c1ccc(Cl)s1	6	43*	-51	-21	1	3
COc1cccc(C(=O)Nc2ccc3c(c2)C(=O)N(C)C[C@H](OC)[C@H](C)CN(C(C)=O)[C@@H](C)CO3)c1	/	/	/	-9	/	/
C[C@H]1CN([C@@H](C)CO)C(=O)c2cccc(NC(=O)c3cnccn3)c2O[C@@H]1CN(C)Cc1ccccc1	/	/	/	15	/	/
COc1ccc(CNc2ncc(-c3ccc(F)cc3)n2C)c2ccccc12	58*	19	1	0	-52	53
CC[n+]1c(C)sc2c3ccsc3ccc21	-4	2	16	24	-7	7
C[C@@H]1CCCCO[C@@H](CN(C)C)[C@H](C)CN([C@@H](C)CO)C(=O)c2cc(NS(=O)(=O)c3cccs3)ccc2O1	/	/	/	12	/	/
COc1ccc(CC(=O)Nc2cccc(-c3nnc(-c4ccc(C)cc4)o3)c2)cc1OC	102*	19	64*	94*	-62	62*
SMILES	TWEAK Fn14 block	LMP1 NFkB inh	TROY NFkB inh	LGR2 antag	MITF TRPM1 HTS	MITF TRPM1 inh
CCCC[n+]1c(-c2ccc(Cl)cc2Cl)csc1Nc1ccccc1	11	3	25	0	33	-29
O=c1c(Cl)c(Cl)cnn1Cc1nnc(-c2ccc(Cl)cc2)o1	86*	-82	52*	104*	-87	87*
O=C(O)CN1C(=O)/C(=C\c2cc(Br)ccc2OCc2ccc(Cl)cc2Cl)SC1=S	3	-2	87*	2	0	1
c1ccc(CNc2nc(NCc3ccccc3)c3sccc3n2)cc1	39	/	58*	-9	/	/
CC(=O)Nc1ccc(S(=O)(=O)NCCC(=O)NCCCc2ccccc2)cc1	5	8	2	-9	7	-10
Cn1nnnc1Sc1ncnc2scc(-c3cccs3)c12	/	53*	/	/	-88	88*
COc1ccc2nc3cc(Cl)ccc3c(C#N)c2c1	-24	1	-44	/	11	-13
Cc1ccc(NC(=O)c2cc(N3C(=O)C=CC3=O)ccc2N2CCOCC2)cc1Cl	-1	1	-13	-22	-76	78*
CC(=O)N[C@@H]1CC[C@H](CC(=O)NCC2CCCCC2)O[C@H]1CO	/	/	/	26	/	/
Cc1ccc(-c2noc(CSc3ccccc3)n2)cc1	23	-57	-50	/	102*	-95
Cc1ccccc1NS(=O)(=O)c1cc(C(=O)Nc2cccc([N+](=O)[O-])c2)ccc1C	67*	-5	59*	32	3	-4
O=C1NN(c2ccccc2)C(=O)/C1=C/c1ccc(Sc2ccc(Cl)cc2)o1	63*	-7	-6	11	-1	1
CCOC(=O)c1cnc2c(-c3ccc(Cl)cc3)c(C)nn2c1N	-64	-8	-27	/	19	-19
CN(C)c1cc[n+](CCC(=O)Nc2cccc([N+](=O)[O-])c2N)cc1	18	-5	4	3	14	-14
COc1cc(C(=O)O/N=C(\N)Cc2ccc([N+](=O)[O-])cc2)cc(OC)c1OC	-38	/	-12	/	/	/
COc1ccc(S(=O)(=O)N2CCCCN3[C@@H](CO)[C@H](c4ccc(C#CCC(C)C)cc4)[C@@H]3C2)cc1	/	/	/	-6	/	/
COc1ccc(Cl)cc1S(=O)(=O)N(C)CC(=O)NCc1ccc2c(c1)OCO2	53*	-6	0	-17	/	-6
CCN=c1scc(C)n1/N=C/c1cc(Br)c(O)c(OC)c1	-26	0	58*	-33	20	-17
O=C(c1ccc(Cl)cc1)N1CCn2c1nc1ccccc12	-26	-7	-47	-53	62	-68
COc1ccc(NC(=O)N(C)C[C@H]2OCc3ccccc3-c3c(n(C)c4ccccc34)C(=O)N([C@@H](C)CO)C[C@H]2C)cc1	/	/	/	4	/	/
O=c1[nH]c2ccc(NCc3ccc(OCc4ccccc4Cl)cc3)cc2[nH]1	18	30	-32	-25	83*	-78
O=C1C(Cl)=C(NCCCN2CCOCC2)C(=O)c2ccccc21	0	-12	-51	/	-98	98*

Screening data deposited in PubChem by several laboratories.
